Test results published in the supplement of paper PMC10849652.
Of roughly 8,800 targets only a part is listed; those with a hit were picked by preference. About 0.5% of all pairs of compound and target were hits.

Compound: C1=CC=C(C=C1)[C@H](COC2=CC3=C(C=C2)NC(=O)N3)NC(=O)C4=CC=CN(C4=O)CC5=CC(=C(C=C5)F)F
Experiment: log2 fold change, soluble protein after heating vs DMSO (PISA); higher = thermal stabilisation; K562 lysate, 10 uM; active = over 0.2 and 3.5 SD of the protein, either way, in both replicates (recomputed)
Method in brief: (§1)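 Dounce homogenisation of K562 pellets in PBS pH 7.4 with 1 mM MgCl2 produced a crude extract, used at 1 mg/mL protein. Exposure to 10 μM compound lasted 30 min, and aliquots were then heated for 3 min across 48°C-58°C, pooled and brought to 0.5% NP-40 at 4°C. The supernatant after 21,000xg for 90 min was quantified by TMTpro 16plex LC-MS/MS with channel sums equalised. Duplicate values are given as log-two fold change in thermal stability relative to solvent controls.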

Sequence of UniProt P26374 (P26374 whole entry, looked up): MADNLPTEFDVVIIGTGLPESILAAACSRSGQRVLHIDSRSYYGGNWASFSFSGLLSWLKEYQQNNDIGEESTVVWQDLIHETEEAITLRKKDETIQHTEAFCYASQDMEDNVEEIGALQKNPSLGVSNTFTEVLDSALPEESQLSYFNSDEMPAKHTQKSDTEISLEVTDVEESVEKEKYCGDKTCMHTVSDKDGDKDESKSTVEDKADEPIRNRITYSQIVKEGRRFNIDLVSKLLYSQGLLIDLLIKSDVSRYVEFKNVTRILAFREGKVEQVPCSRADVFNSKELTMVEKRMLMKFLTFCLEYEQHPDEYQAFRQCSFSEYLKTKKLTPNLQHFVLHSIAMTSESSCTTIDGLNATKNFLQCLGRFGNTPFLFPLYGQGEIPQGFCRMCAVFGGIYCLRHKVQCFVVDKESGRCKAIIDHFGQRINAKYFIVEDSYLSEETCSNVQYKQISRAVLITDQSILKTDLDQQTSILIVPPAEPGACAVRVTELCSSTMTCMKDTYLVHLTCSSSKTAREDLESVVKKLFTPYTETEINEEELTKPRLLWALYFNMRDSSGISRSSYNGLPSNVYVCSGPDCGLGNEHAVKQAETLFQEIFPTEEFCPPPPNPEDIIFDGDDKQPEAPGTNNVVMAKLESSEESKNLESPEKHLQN
Sequence of UniProt A8TX70 (A8TX70 whole entry, looked up): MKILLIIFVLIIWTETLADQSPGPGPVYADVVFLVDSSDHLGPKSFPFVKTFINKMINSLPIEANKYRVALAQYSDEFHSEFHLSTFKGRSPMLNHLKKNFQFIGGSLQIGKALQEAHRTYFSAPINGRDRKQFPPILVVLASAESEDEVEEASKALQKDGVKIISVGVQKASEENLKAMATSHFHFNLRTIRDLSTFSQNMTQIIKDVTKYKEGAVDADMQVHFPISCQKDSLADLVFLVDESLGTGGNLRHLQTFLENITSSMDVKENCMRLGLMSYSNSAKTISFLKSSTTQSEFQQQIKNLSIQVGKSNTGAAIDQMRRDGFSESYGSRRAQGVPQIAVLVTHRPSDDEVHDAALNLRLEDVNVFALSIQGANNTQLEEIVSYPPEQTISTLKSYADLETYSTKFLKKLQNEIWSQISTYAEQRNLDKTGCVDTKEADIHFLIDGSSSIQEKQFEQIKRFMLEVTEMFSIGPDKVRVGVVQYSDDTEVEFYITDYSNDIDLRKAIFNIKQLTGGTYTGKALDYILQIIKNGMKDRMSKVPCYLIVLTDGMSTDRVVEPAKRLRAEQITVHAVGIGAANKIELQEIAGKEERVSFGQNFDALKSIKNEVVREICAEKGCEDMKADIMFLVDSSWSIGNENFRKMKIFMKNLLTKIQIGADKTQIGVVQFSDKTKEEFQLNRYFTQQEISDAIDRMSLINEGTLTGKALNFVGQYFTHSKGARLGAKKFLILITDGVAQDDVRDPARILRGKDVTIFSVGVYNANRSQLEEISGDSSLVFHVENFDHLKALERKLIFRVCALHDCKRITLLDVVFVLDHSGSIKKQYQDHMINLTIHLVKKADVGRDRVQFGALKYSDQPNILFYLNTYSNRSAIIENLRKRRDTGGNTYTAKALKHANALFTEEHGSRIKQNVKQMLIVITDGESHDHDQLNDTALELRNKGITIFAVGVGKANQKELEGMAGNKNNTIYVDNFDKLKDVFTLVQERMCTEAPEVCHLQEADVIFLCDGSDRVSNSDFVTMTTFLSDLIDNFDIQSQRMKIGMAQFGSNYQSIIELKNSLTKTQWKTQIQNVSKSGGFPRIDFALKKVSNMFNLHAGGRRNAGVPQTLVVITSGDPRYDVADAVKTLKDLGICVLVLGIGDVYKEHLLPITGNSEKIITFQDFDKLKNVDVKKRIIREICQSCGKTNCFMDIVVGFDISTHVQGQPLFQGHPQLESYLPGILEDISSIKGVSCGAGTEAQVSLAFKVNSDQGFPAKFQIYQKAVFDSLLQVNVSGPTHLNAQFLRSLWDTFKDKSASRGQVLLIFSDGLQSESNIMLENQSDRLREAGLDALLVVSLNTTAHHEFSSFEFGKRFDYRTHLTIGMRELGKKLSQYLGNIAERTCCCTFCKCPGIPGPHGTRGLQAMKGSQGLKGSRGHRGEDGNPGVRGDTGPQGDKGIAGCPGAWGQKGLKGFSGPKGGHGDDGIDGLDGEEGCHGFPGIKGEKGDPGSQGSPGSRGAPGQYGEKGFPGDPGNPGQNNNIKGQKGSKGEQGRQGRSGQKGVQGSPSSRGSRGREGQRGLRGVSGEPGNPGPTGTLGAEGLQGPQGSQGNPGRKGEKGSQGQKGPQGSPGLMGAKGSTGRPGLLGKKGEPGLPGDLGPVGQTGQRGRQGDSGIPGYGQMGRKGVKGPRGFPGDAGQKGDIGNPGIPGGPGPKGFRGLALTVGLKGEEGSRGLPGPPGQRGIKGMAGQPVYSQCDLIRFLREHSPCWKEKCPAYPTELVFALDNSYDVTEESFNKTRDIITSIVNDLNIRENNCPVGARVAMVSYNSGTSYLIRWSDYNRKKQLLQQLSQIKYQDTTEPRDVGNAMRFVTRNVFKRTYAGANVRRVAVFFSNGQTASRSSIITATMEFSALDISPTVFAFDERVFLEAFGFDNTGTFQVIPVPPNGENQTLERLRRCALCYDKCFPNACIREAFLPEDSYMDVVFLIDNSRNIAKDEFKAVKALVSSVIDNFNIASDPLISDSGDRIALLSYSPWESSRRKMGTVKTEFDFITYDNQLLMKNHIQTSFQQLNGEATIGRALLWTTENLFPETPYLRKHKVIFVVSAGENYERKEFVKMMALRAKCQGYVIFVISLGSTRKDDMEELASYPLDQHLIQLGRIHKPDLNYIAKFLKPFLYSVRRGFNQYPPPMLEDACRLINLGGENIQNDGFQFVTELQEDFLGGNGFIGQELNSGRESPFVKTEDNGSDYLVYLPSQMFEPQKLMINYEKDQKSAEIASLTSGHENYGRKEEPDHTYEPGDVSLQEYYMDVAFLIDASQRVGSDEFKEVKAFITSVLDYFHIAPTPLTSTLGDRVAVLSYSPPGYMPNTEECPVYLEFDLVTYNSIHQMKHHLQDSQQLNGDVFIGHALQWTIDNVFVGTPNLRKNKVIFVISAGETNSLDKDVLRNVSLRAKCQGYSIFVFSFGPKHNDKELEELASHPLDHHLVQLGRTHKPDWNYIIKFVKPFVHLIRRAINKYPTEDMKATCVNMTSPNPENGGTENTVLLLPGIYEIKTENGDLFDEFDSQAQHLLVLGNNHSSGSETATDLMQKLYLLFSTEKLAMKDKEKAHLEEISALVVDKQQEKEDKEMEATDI
Sequence of UniProt O95715 (O95715 whole entry, looked up): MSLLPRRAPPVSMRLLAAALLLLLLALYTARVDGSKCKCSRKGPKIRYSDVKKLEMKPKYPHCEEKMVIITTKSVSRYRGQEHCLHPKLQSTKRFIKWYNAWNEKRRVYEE
Sequence of UniProt Q99828 (Q99828 whole entry, looked up): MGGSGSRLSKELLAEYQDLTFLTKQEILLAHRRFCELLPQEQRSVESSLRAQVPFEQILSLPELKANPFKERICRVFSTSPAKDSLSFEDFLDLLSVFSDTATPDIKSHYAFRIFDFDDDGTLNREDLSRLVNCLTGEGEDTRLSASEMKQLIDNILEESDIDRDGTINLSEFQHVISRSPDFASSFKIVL
Sequence of UniProt Q9UBU7 (Q9UBU7 whole entry, looked up): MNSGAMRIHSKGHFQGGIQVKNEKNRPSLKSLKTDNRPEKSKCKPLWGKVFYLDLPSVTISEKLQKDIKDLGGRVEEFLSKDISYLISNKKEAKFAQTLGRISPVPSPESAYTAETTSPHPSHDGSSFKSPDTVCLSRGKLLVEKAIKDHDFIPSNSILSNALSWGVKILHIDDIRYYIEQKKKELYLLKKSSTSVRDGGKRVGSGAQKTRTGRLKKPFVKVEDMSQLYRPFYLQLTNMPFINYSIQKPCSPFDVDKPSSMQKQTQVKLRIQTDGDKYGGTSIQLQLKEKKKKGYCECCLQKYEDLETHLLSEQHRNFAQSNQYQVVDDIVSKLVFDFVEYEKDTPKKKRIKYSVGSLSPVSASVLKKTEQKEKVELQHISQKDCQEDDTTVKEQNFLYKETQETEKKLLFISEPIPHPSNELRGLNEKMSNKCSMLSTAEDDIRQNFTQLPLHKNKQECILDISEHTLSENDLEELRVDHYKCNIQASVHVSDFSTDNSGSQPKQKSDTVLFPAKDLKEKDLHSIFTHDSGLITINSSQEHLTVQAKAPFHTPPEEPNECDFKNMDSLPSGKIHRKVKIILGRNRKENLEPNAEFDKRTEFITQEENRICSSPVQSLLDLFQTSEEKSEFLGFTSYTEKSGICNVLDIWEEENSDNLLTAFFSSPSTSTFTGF
Sequence of UniProt Q92564 (Q92564 whole entry, looked up): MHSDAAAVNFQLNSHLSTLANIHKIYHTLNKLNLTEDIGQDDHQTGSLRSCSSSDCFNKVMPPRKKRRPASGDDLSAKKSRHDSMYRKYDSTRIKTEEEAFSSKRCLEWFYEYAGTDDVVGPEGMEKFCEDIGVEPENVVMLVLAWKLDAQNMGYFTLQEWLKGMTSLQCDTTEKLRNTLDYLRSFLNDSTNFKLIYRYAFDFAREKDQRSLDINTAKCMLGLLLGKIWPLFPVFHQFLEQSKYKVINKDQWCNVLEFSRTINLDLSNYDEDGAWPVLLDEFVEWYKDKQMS
Sequence of UniProt Q9P003 (Q9P003 whole entry, looked up): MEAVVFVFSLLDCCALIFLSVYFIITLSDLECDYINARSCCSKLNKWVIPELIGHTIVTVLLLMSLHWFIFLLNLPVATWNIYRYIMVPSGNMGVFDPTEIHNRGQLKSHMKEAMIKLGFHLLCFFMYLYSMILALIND
Sequence of UniProt P61923 (P61923 whole entry, looked up): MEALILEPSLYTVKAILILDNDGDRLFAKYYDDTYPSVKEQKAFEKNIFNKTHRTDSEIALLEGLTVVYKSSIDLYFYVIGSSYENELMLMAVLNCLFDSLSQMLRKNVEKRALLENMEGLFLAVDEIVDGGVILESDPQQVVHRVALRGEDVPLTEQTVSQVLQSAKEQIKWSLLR
Sequence of UniProt Q14019 (Q14019 whole entry, looked up): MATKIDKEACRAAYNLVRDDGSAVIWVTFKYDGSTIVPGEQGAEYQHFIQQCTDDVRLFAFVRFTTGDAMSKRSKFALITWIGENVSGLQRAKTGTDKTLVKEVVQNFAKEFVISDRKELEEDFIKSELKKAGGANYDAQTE

Row | Target | log2 fold change
1 | CNIH4 (UniProt Q9P003) | -0.355 (inactive)
2 | CIB1 (UniProt Q99828) | -0.128 (inactive)
3 | COG7 (UniProt P83436) | -0.026 (inactive)
4 | DBF4 (UniProt Q9UBU7) | 0.073 (inactive)
5 | DCP2 (UniProt Q8IU60) | 0.006 (inactive)
6 | CXCL14 (UniProt O95715) | 0.002 (inactive)
7 | CHML (UniProt P26374) | 0.011 (inactive)
8 | COPZ1 isoform 4 (UniProt P61923) | -0.101 (inactive)
9 | COL6A5 (UniProt A8TX70) | 0.025 (inactive)
10 | DCUN1D4 isoform 3 (UniProt Q92564) | 0.084 (inactive)

Compound: CC1=C(SC2=C1C(=N[C@H](C3=NN=C(N32)C)CC(=O)N)C4=CC=C(C=C4)Cl)C
Experiment: as above
Method in brief: as §1

Row | Target | log2 fold change
11 | DNAAF5 (UniProt Q86Y56) | 0.038 (inactive)
12 | CSTF2 (UniProt P33240) | 0.021 (inactive)
13 | CLUH (UniProt O75153) | 0.008 (inactive)
14 | CKM (UniProt P06732) | -0.027 (inactive)
15 | DDB2 (UniProt Q92466) | -0.026 (inactive)
16 | DIAPH3 (UniProt Q9NSV4) | 0.017 (inactive)
17 | DCTN1 (UniProt Q14203) | -0.017 (inactive)
18 | CSNK2A1 (UniProt P68400) | 0.012 (inactive)
19 | CTPS1 (UniProt P17812) | -0.013 (inactive)
20 | DNAJC5 (UniProt Q9H3Z4) | -0.015 (inactive)
21 | CKS1B (UniProt P61024) | -0.074 (inactive)
22 | CSAD isoform 3 (UniProt Q9Y600) | 0.137 (inactive)
23 | COTL1 (UniProt Q14019) | -0.019 (inactive)
24 | DDX54 isoform 2 (UniProt Q8TDD1) | 0.041 (inactive)
25 | CNOT4 isoform 6 (UniProt O95628) | -0.02 (inactive)
26 | CLPB isoform 2 (UniProt Q9H078) | -0.012 (inactive)
27 | CNDP2 (UniProt Q96KP4) | 0.017 (inactive)

Row | Target | log2 fold change
28 | CLIC2 (UniProt O15247) | 0.033 (inactive)
29 | CHEK1 (UniProt O14757) | 0.021 (inactive)
30 | CIC (UniProt I3L1Q4) | 0.225 (inactive)
31 | DPY19L3 (UniProt Q6ZPD9) | -0.131 (inactive)
32 | CWC22 (UniProt Q9HCG8) | 0.028 (inactive)
33 | CTPS2 (UniProt Q9NRF8) | -0.009 (inactive)
34 | CNIH4 (UniProt Q9P003) | -0.301 (inactive)
35 | CIB1 (UniProt Q99828) | -0.272 (active)
36 | COG7 (UniProt P83436) | 0.026 (inactive)
37 | DBF4 (UniProt Q9UBU7) | 0.002 (inactive)
38 | DCP2 (UniProt Q8IU60) | -0.001 (inactive)
39 | CXCL14 (UniProt O95715) | -0.088 (inactive)
40 | CHML (UniProt P26374) | -0.027 (inactive)
41 | COPZ1 isoform 4 (UniProt P61923) | -0.04 (inactive)
42 | COL6A5 (UniProt A8TX70) | 0.052 (inactive)
43 | DCUN1D4 isoform 3 (UniProt Q92564) | 0.087 (inactive)

Compound: CC1=C2C(=CC=C1)N=C(N(C2=O)C3=CC=CC=C3C)CN4C=NC5=C(N=CN=C54)N
Experiment: as above
Method in brief: as §1

Row | Target | log2 fold change
44 | DNAAF5 (UniProt Q86Y56) | -0.005 (inactive)
45 | CSTF2 (UniProt P33240) | 0.055 (inactive)
46 | CLUH (UniProt O75153) | 0.021 (inactive)
47 | CKM (UniProt P06732) | -0.109 (inactive)
48 | DDB2 (UniProt Q92466) | 0.034 (inactive)
49 | DIAPH3 (UniProt Q9NSV4) | -0.035 (inactive)
50 | DCTN1 (UniProt Q14203) | -0.009 (inactive)
51 | CSNK2A1 (UniProt P68400) | -0.119 (inactive)
52 | CTPS1 (UniProt P17812) | -0.029 (inactive)
53 | DNAJC5 (UniProt Q9H3Z4) | -0.034 (inactive)
54 | CKS1B (UniProt P61024) | -0.058 (inactive)
55 | COTL1 (UniProt Q14019) | 0.01 (inactive)
56 | DDX54 isoform 2 (UniProt Q8TDD1) | 0.09 (inactive)
57 | CNOT4 isoform 6 (UniProt O95628) | -0.028 (inactive)
58 | CLPB isoform 2 (UniProt Q9H078) | 0 (inactive)
59 | CNDP2 (UniProt Q96KP4) | -0.022 (inactive)

Row | Target | log2 fold change
60 | CLIC2 (UniProt O15247) | 0 (inactive)
61 | CHEK1 (UniProt O14757) | 0.006 (inactive)
62 | DPY19L3 (UniProt Q6ZPD9) | -0.106 (inactive)
63 | CWC22 (UniProt Q9HCG8) | 0.034 (inactive)
64 | CTPS2 (UniProt Q9NRF8) | -0.008 (inactive)
65 | CNIH4 (UniProt Q9P003) | -0.017 (inactive)
66 | CIB1 (UniProt Q99828) | -0.039 (inactive)
67 | COG7 (UniProt P83436) | 0.01 (inactive)
68 | DBF4 (UniProt Q9UBU7) | 0.071 (inactive)
69 | DCP2 (UniProt Q8IU60) | 0.041 (inactive)
70 | CXCL14 (UniProt O95715) | 0.128 (inactive)
71 | CHML (UniProt P26374) | 0.01 (inactive)
72 | COPZ1 isoform 4 (UniProt P61923) | 0.06 (inactive)
73 | COL6A5 (UniProt A8TX70) | 0.089 (inactive)
74 | DCUN1D4 isoform 3 (UniProt Q92564) | 0.055 (inactive)
